MCF10A rereplic – A quantitative high throughput screen for small molecules that induce DNA re-replication in MCF 10a normal breast cells; MCF 10A DNA re-replication, Hoechst nuclear intensity, 48 h; Potency, µM (top dose mostly 46.1 µM), actives largely listed as activators; 350,000 tested, 2.9% active; also: nearly all actives have a fitted effect of over 50% in size
KB-V1 MDR tox – qHTS assay for MDR1-selective chemotherapeutics: Primary screen using the drug-selected MDR subline cells KB-V1. Potency, µM (doses to about 46.1 µM), hits mostly cytotoxic. KB-V1 MDR cells viability, CellTiter-Glo, 72 h. AID 1347076, 2019. 400,000 tested, 3.4% active; also: nearly all actives have a fitted effect of over 60% in size
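Luminescent ATP read-out (CellTiter-Glo, 10 min) measures survival of drug-selected KB-V1 MDR cells after 72 h, 37 degrees C compound exposure. Medium: phenol-red-free DMEM, 10% FBS. Values from fitted concentration-response curves.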
SW480 rerep – A quantitative high throughput screen for small molecules that induce DNA re-replication in SW480 colon adenocarcinoma cells; SW480 DNA re-replication, Hoechst DNA content imaging, 48 h; Potency, µM (series often up to 46.1 µM), most hits filed as activators; 340,000 tested, 1.8% active; AID 624297, 2012; also: nearly all actives have a fitted effect of over 55% in size
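Compounds, transferred as 23 nL by pin tool, were incubated with cells for 48 hr; DNA content per nucleus was then quantified by Hoechst staining and fluorescence plate imaging.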
DRD3 antagonist – qHTS of D3 Dopamine Receptor Antagonist: qHTS | D(3) dopamine receptor (Homo sapiens), P35462 | AID 652054, 2013 | D3R cells, DiscoveRx beta-arrestin luminescence, antagonist mode; hits give low values | max response, negative = inhibition, % | 360,000 tested, 2.5% active; in the data active = max response below about -50%; inconclusive = no clear call, values can overlap the other calls
Target sequence (P35462 whole entry, looked up): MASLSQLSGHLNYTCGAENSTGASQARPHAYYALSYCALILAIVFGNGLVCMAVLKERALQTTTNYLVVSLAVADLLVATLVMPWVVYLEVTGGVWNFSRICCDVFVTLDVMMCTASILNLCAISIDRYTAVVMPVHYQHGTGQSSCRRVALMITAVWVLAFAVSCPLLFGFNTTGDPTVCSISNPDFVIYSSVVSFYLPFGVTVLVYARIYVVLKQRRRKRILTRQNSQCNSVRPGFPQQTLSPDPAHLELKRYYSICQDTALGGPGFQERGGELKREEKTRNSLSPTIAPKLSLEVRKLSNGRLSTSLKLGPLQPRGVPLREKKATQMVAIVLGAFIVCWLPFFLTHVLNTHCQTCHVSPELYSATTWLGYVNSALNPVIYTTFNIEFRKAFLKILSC
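Cells plated overnight at 1500 cells/well, then exposed to library compounds with dopamine controls for 90 minutes at 37 degrees C. DiscoveRx reagent added for 30–60 minutes at room temperature; luminescence read, quantitative HTS format.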
KB-3-1 cytotox – qHTS assay for MDR1-selective chemotherapeutics: Primary screen using the parental adenocarcinoma cell KB-3-1 | 400,000 tested, 1.4% active | Potency, µM (doses to about 46.1 µM), most hits filed as cytotoxic | KB-3-1 viability, CellTiter-Glo ATP luminescence, 72 h | AID 1347075, 2019; also: nearly all actives have a fitted effect of over 60% in size
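KB-3-1 cells, DMEM (no phenol red) + 10% FBS; compound by pin transfer, 72 h, 37 °C. Readout: CellTiter-Glo luminescence after 10 min. Data normalized, curve-fitted.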
D3 ag – qHTS of D3 Dopamine Receptor Agonist: qHTS; 410,000 tested, 0.58% active; max activation, %; D3R DiscoveRx beta-arrestin cells, luminescence, 90 min; D(3) dopamine receptor (Homo sapiens), P35462; in the data active = max activation above about 30%
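Agonist mode: compounds and dopamine controls were applied to plated cells for 90 min at 37 degrees C after an overnight attachment at 1500 cells/well. Luminescent read-out followed 30 - 60 minutes at room temperature with DiscoveRx detection reagent.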
Numbers stand for hits; i = inactive; ? = inconclusive; nt = no result given; ! = repeats disagree; [ ] = dose if it differs, or a comment. Most compounds without a hit are left out; they make up all but 8.9% or so of the library. Unless noted, calls follow the shape of the dose curve; as a rule, active = well fitted curve in the direction sought with a large enough effect; inconclusive = small, poorly fitted or top-dose-only effect, or another doubt; inactive = no such curve, though single readings can be large; an effect the other way counts as inactive or inconclusive.

SMILES	MCF10A rereplic	KB-V1 MDR tox	SW480 rerep	DRD3 antagonist	KB-3-1 cytotox	D3 ag
Cc1cc(C)n(-c2nc3ccccc3nc2Nc2ccc(Cl)cc2Cl)n1	nt	nt	nt	nt	nt	58
Cn1c(=O)c2c(nc(CCC3CCCC3)n2C)n(C)c1=O	i	i	i	i	i	i
Cc1cccc(NC(=O)N2CCC3(CC2)Oc2ccccc2C(=O)N3Cc2ccccc2F)c1C	nt	nt	nt	nt	nt	i
COc1ccc(C(=O)Nc2cc(-c3nc4ccccc4s3)ccc2OC)cc1	nt	i	nt	nt	?	i
Cn1nc([N+](=O)[O-])nc1Oc1ccc(C(C)(C)C)cc1	?	14.6µM	i	i	i	i
CC1(C(=O)NS(=O)(=O)c2ccc(Cl)cc2)CCN1C(=O)c1ccccc1CCc1ccccc1 (configuration not stated)	nt	i	nt	i	i	i
Cc1ccc(CN(C)C(=O)c2cccc(S(=O)(=O)N3CCc4ccccc43)c2)cc1	i	i	i	-52.4	i	i
Oc1ccc(/C=N/N2CCN(C3c4ccccc4-c4ccccc43)CC2)c(O)c1	6.5µM	i	?	i	i	i
O=C(COC(=O)c1ccccc1SCC(=O)NC1CCS(=O)(=O)C1)NC1CCS(=O)(=O)C1 (configuration not stated)	i	i	i	i	i	i
COCCCNC(=O)c1sc2ncnc(N3CCc4ccccc4C3)c2c1C	15µM	i	21µM	i	?	i
CC(C)OC(=O)c1c(NC(=O)c2ccco2)sc2c1CCCCC2	16µM	i	i	i	i	i
CC(C)C[C@H]1CNC(=S)N1CC1CCCN1C[C@H](Cc1ccc(O)cc1)N1C[C@H](Cc2ccccc2)N(CC2CCCCC2)C1=S (some centres not stated)	?	i	i	-81.2	i	i
O=C(CSc1n[nH]c(-c2ccncc2)n1)Nc1ccccc1	i	i	i	i	i	i
CCCCC[C@@H](C)N1C[C@@H](COCc2ccccc2)Oc2cc(N3CC[C@@H](N(C)C)C3)ccc2S1(=O)=O	nt	21µM	nt	i	?	i
CCc1ccc(NC(=O)CCc2ccc(C)o2)cc1	16.4µM	i	?	i	?	i
COc1cccc(C(=O)Nc2ccc(C(=O)c3ccccc3)cc2)c1	i	?	i	i	i	i
COc1ccccc1COC(=O)Nc1c(C)nn(C)c1Cl	i	23.1µM	i	i	i	i
CCc1cccc(C)c1NC(=O)C(C)Sc1nc2c(c(=O)[nH]1)CCCC2 (configuration not stated)	nt	i	nt	nt	i	i
CCNc1nc(N)nc(-c2cc(Cl)ccc2O)n1	?	?	i	i	?	i
CCCCCCCCCC(=O)N/N=C/c1ccc(C)s1	16µM	i	?	i	i	i
Cc1nc(-c2cccnc2)sc1C(=O)Nc1ccc(F)cc1F	i	i	i	i	i	i
CCN(Cc1ccc2c(c1)OCO2)C(=O)CSc1ncnc2sccc12	i	i	i	i	i	i
O=[N+]([O-])c1ccccc1/C=C/c1ccnc2ccccc12	nt	i	nt	nt	?	nt
CN(C)CCCN(C(=O)c1ccc2c(c1)CCCC2)c1nc2cc3c(cc2s1)OCO3	16µM	i	?	i	?	i
Cc1nn(-c2ccccc2)c(Cl)c1/C=C1\SC(=S)N(CCCCCC(=O)O)C1=O	12µM	i	i	i	i	i
Cc1ccc(OCCNc2ccc(C(F)(F)F)cc2[N+](=O)[O-])cc1	i	i	i	i	i	i
COc1ccc(Br)cc1CN(C)CC(=O)Nc1ccccc1Cl	?	?	i	i	i	i

Bioassay records as filed in PubChem BioAssay.
